# The list is not random: actives were taken first. Their share in the collection is about 0.9%.
# RecA splice inh – Mtb RecA intein splicing inhibitors, primary screen, biochemical, fluorescence, HTS | cell-free RecA intein splicing | inhibition, % (test concentration not listed) | 290,000 compounds, 0.75% hits; in the data active = inhibition above about 30%
# TcdB inh – TcdB glycohydrolase inhibitors, primary screen, biochemical, single point, plate reader. Toxin B (Clostridioides difficile), P18177. TcdB glycohydrolase enzymatic assay. inhibition, % at 9.99 µM. 350,000 compounds, 0.24% hits; in the data active = inhibition above about 10%
# Target sequence (P18177 whole entry, looked up): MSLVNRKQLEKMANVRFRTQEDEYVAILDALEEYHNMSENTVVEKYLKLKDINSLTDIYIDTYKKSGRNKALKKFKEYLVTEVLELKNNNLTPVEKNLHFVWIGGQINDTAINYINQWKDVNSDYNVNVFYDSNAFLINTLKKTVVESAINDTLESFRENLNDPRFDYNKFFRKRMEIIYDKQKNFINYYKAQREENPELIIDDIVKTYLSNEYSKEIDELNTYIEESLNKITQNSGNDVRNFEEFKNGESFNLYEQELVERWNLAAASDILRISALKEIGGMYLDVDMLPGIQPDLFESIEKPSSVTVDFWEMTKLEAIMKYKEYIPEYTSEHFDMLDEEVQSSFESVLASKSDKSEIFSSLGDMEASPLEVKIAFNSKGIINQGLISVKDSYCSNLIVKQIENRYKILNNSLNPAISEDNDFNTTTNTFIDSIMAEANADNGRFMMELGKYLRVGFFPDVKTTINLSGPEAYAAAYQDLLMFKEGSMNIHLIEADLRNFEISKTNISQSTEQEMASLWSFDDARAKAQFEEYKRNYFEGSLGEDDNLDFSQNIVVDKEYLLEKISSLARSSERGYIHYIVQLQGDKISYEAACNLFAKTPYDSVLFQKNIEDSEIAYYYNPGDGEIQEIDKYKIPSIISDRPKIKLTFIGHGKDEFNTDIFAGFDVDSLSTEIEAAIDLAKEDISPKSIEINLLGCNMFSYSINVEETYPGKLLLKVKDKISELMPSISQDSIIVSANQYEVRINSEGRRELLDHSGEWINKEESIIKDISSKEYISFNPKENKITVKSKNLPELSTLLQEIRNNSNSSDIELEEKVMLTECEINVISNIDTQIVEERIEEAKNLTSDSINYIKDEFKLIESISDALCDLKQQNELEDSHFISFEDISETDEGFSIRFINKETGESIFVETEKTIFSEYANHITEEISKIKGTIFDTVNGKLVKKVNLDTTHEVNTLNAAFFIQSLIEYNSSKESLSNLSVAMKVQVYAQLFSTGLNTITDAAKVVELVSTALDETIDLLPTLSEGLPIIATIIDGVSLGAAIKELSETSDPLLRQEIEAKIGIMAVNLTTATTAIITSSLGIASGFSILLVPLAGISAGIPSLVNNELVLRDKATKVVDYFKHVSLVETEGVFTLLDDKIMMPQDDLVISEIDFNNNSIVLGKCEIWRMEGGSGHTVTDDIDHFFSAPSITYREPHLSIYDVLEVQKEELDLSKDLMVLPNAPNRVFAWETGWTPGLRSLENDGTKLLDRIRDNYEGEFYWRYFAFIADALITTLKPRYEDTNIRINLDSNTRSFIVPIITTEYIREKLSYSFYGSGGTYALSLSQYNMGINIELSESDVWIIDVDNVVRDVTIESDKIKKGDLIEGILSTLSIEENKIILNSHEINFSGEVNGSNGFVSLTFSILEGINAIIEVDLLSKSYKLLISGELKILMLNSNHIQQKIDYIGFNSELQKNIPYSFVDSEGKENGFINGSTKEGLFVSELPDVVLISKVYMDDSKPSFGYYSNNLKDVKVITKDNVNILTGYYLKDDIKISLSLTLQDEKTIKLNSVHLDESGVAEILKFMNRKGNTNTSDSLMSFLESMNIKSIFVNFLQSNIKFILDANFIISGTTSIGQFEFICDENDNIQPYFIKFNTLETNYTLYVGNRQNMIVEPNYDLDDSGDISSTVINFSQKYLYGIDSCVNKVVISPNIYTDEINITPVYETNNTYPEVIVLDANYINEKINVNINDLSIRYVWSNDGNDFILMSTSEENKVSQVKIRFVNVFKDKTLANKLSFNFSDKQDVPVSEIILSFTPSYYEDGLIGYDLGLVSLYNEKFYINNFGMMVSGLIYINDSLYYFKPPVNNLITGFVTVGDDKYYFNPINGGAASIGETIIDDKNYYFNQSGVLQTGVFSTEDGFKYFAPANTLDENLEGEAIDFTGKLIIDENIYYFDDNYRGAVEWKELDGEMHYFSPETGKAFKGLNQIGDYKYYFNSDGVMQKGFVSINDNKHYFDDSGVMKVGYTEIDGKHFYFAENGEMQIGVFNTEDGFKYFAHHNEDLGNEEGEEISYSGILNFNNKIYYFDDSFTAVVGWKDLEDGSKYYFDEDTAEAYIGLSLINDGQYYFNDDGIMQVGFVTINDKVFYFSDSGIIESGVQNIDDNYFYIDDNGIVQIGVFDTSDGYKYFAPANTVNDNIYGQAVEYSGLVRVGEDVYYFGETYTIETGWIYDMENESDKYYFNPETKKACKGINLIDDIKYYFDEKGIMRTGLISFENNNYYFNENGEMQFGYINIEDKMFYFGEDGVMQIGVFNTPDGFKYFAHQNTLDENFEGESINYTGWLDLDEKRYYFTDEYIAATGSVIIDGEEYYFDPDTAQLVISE
# UGM FP inh – M. tuberculosis UGM enzyme inhibitors, primary screen, biochemical, fluorescence polarization, single point | UDP-galactopyranose mutase (Mycobacterium tuberculosis (strain ATCC 25618 / H37Rv)), … | purified UGM, fluorescence polarization probe displacement | inhibition, % at 10 µM | 320,000 compounds, 0.06% hits | AID 504406, 2011; in the data active = inhibition above about 10%, passing the limit was not always enough
# Rv3671c inh – Rv3671c serine protease inhibitors, primary screen, biochemical, fluorescence polarization, M. tuberculosis H37Rv; AID 2606, 2010; P9WHR9; inhibition, % at 5.96 µM; 320,000 compounds, 0.048% hits; in the data active = inhibition above about 38%;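 also: extracellular domain of Rv3671c used as enzyme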
# FadD28 FP inh – inhibitors of FadD28 bisubstrate probe binding, primary screen, biochemical, fluorescence polarization, single point | Mycobacterium tuberculosis FadD28 fatty-acid-AMP ligase | inhibition, % at 12.5 µM | 360,000 compounds, 0.22% hits; in the data active = inhibition above about 8.5%, passing the limit was not always enough
# BioA inh – M. tuberculosis BioA enzyme inhibitors, primary screen, biochemical, plate reader, single point, HTS; inhibition, % at 9.99 µM; 7,8-diaminopelargonic acid synthase BioA (Mycobacterium tuberculosis); purified M. tuberculosis BioA enzyme; 360,000 compounds, 0.096% hits; AID 602481, 2012; in the data active = inhibition above about 40%
# Numbers stand for hits; i = inactive; ? = inconclusive; nt = no result given.
SMILES,RecA splice inh,TcdB inh,UGM FP inh,Rv3671c inh,FadD28 FP inh,BioA inh
COC(=O)c1scc(C)c1NC(=O)/C=C/C(=O)O,i,i,i,i,i,nt
O=C(O)c1ccc(N/N=C/c2ccc(-c3cccc(Cl)c3)o2)cc1,i,i,i,i,9.9,i
O=[N+]([O-])c1cnccc1-n1nnc2ccccc21,nt,i,nt,nt,nt,nt
COc1cc(/C=C2/C(=O)NN(c3ccc(Cl)cc3)C2=O)ccc1OC(=O)c1ccco1,i,i,i,i,9.3,nt
Cc1ccc(S(=O)(=O)N(C)C[C@@H]2Oc3ccc(NS(C)(=O)=O)cc3CC(=O)N([C@H](C)CO)C[C@H]2C)cc1,nt,i,nt,nt,nt,nt
O=C(C[C@@H]1CC[C@H]2[C@@H](COC[C@H](O)CN2Cc2cccc(C(F)(F)F)c2)O1)NCc1ccc(Cl)cc1,nt,i,nt,nt,nt,i
Cc1ccc(S(=O)(=O)Nc2ccc3c(c2)C(=O)N(C)[C@H]2CC[C@@H](CC(=O)NCCc4ccncc4)O[C@H]2CO3)cc1,nt,i,nt,nt,nt,i
O=C(N/N=C/c1ccsc1)C1CC1,i,i,i,i,i,nt
CC(=O)NS(=O)(=O)c1ccc(N=c2ssc3c2-c2ccc(C)cc2NC3(C)C)cc1,i,nt,i,i,14,nt
O=C(CSc1cccc2cccnc12)N/N=C/c1ccc(O)cc1,i,20,i,i,i,i
COC(=O)C(C)Sc1ncnc2c1nnn2-c1ccc(F)cc1 (stereo not given),53,nt,i,i,i,i
O=C(C[C@@H]1C[C@@H]2c3cc(NC(=O)c4ccc5c(c4)OCO5)ccc3O[C@@H]2[C@H](CO)O1)NCc1cc(F)ccc1F,nt,i,nt,nt,nt,i
CCOC(=O)CSc1n[nH]c(NC(=O)CC)n1,i,i,i,i,i,nt
Cc1noc(C)c1S(=O)(=O)N(C)C[C@@H]1Oc2ccc(NS(=O)(=O)c3cccs3)cc2CC(=O)N([C@@H](C)CO)C[C@H]1C,nt,i,nt,nt,nt,i
CCCC1Nc2ccc(C(=O)O)cc2C2C=CCC12 (stereo not given),i,nt,i,i,30.5,i
Cc1ccc(S(=O)(=O)Nc2cccc3c2O[C@@H](CN(C)C(=O)Nc2ccc4c(c2)OCO4)[C@@H](C)CN([C@@H](C)CO)C3=O)cc1,nt,i,nt,nt,nt,i
COc1cc(OC)cc(C2C(C#N)=C(N)Oc3n[nH]c(-c4cccnc4)c32)c1 (stereo not given),49.8,i,i,i,i,i
O=C(C1=NN(c2ccccc2)C2C(=O)N(c3cccc(Cl)c3)C(=O)C12)c1ccccc1 (stereo not given),nt,i,?,i,i,i
O=C(CNS(=O)(=O)c1ccccc1)N/N=C/c1ccc(O)cc1,i,14,i,i,i,nt
O=C(O)COc1ccc(Br)cc1C(c1c(C(=O)O)[nH]c2ccccc12)c1c(C(=O)O)[nH]c2ccccc12,nt,nt,i,i,28.0,i
Cc1[nH]n(-c2ccccc2)c(=O)c1C(=O)c1cccc(F)c1,i,i,i,i,i,nt
O=C(N[C@@H]1CC[C@@H](CCNC(=O)c2cnccn2)O[C@@H]1CO)c1ccc2c(c1)OCO2,nt,i,nt,nt,nt,i
Cc1ccc(S(=O)(=O)Nc2ccc3c(c2)C(=O)N([C@@H](C)CO)C[C@H](C)[C@H](CN(C)S(=O)(=O)c2ccc(F)cc2)OCCCC[C@@H](C)O3)cc1,nt,i,nt,nt,nt,i
O=S(=O)(Cc1ccccc1)c1cnc2ccccc2n1,30.3,nt,i,i,i,i
O=C(O)c1cccc(-c2ccc(/C=N/Nc3ccc([N+](=O)[O-])cc3)o2)c1,i,i,i,i,23,i
SMILES,RecA splice inh,TcdB inh,UGM FP inh,Rv3671c inh,FadD28 FP inh,BioA inh
O=C1c2ccccc2C(=O)N1CC1CCN(Cc2ccc(OCCO)cc2)CC1,nt,i,nt,nt,nt,i
C[C@H](CO)N1C[C@H](C)[C@@H](CN(C)C(=O)Nc2ccccc2)Oc2ccc(NC(=O)Nc3ccc(F)cc3)cc2CC1=O,nt,i,nt,nt,nt,i
COc1cc(C(NC(C)=O)NC(C)=O)ccc1OCc1ccccc1,i,nt,i,i,i,nt
O=C(Cc1cccc2ccccc12)Nc1nc2ccccc2[nH]1,i,nt,i,i,i,nt
O=C(N/N=C1/CC2C=CCC12)c1ccc(Br)o1 (stereo not given),i,i,i,i,i,i
Nc1ccc(S(=O)(=O)Nc2nccs2)cc1N=Nc1ccccc1[N+](=O)[O-],nt,i,nt,nt,11.6,nt
O=C(Cn1c(=O)oc2ccccc21)Nc1cccc(Cl)c1,nt,i,i,i,10.6,i
O=C1c2ccccc2-c2c1nc1c([n+]2[O-])CCCC1,37,nt,i,i,i,nt
CC(C)CNC(=O)c1c(F)c(F)c(F)c(F)c1F,nt,10.4,i,i,i,i
Cc1cccc(CN2CCN(c3ncccn3)CC2)c1,i,13.1,i,i,i,i
CC(C)NC(=O)Nc1cccc2c1O[C@@H](CN(C)C(=O)Nc1ccc3c(c1)OCO3)[C@@H](C)CN([C@H](C)CO)C2=O,nt,i,nt,nt,nt,i
CCCC#Cc1ccc2c(c1)O[C@@H](CN(C)C(C)=O)[C@H](C)CN([C@H](C)CO)S2(=O)=O,nt,i,nt,nt,nt,i
O=S(=O)(c1ccccc1)N1CCN=C1SCc1ccccc1,i,10.3,i,i,i,nt
CC[n+]1c(/C=C2\C=C(C)CC(C)(C)C2)sc2ccccc21,46.6,nt,i,i,i,i
COC(=O)c1c(CC[C@@H](CO)NC(=O)N[C@@H](Cc2ccccc2)Cn2cc(C3(O)CCCC3)nn2)oc(C(=O)N2CCOCC2)c1C(=O)OC,nt,i,nt,nt,nt,i
CCNC(=S)N=Nc1c(O)[nH]c2ccc([N+](=O)[O-])cc12,45,i,i,i,i,nt
COc1ccc(-c2csc(Nc3ccc(S(=O)(=O)Nc4cc(C)on4)cc3)n2)cc1,i,i,i,i,10.4,nt
C[C@@H]1CN([C@H](C)CO)S(=O)(=O)c2ccc(C3=CCCC3)cc2O[C@H]1CN(C)C(=O)c1ccc(F)cc1,nt,i,nt,nt,nt,i
CO[C@H]1CN(C)C(=O)c2ccc(NC(=O)Nc3ccccc3F)cc2OC[C@@H](C)N(C(C)=O)C[C@H]1C,nt,i,nt,nt,nt,i
O=C(c1cccs1)c1no[n+]([O-])c1C(=O)c1cccs1,i,nt,11,i,i,i
CN(C1=C(NC(=O)c2ccc(Cl)cc2)C(=O)c2ccccc2C1=O)c1ccccc1,43.0,nt,i,i,i,nt
COc1ccc(S(=O)(=O)c2cnc3ccccc3n2)cc1,35.2,i,i,i,i,i
O=C(O)c1ccc(-n2nnc3ccccc32)c([N+](=O)[O-])c1,i,14,i,i,i,i
C=CCNc1nc(-c2ccc(O)c(C(N)=O)c2)cs1,i,nt,i,i,i,i
CC1(C)CC2(C)OC(=N)C1(C#N)C2(C#N)C#N (stereo not given),44.9,i,i,i,i,nt

# Bioassay records as filed in PubChem.
